Assay results reported in PubChem BioAssay (NCI).
About 83,000 compounds went through this panel and 20% of them were active in at least one assay; those are over-represented in the sample as a whole.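 Method: cells in 96-well plates; compound added at one concentration; 48 h incubation; percent growth measured; values under 10 scored active.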 A number with no mark means an inactive call. The source made the active and inactive calls.

Legend:
Test in all cases: NCI-60 one-dose screen, 48 h (100 = growth as untreated, 0 = no growth, -100 = all killed)
Conditions in all cases: 10 µM unless noted
NCI/ADR-RES ovarian = test system: NCI/ADR-RES ovarian
T-47D breast = test system: T-47D breast
BT-549 breast = test system: BT-549 breast
MDA-MB-435 melanoma = test system: MDA-MB-435 melanoma
SW-620 colon = test system: SW-620 colon
MCF7 breast = test system: MCF7 breast
HCT-116 colon = test system: HCT-116 colon
HCC-2998 colon = test system: HCC-2998 colon
KM12 colon = test system: KM12 colon

Q: Which results are given for `c1cc2c(c3c1CCNC3)OCO2`?
A: growth (NCI/ADR-RES ovarian): 101%; growth (T-47D breast): 90.4%; growth (BT-549 breast): 97.4%; growth (MDA-MB-435 melanoma): 106%; growth (SW-620 colon): 112%; growth (MCF7 breast): 92.7%; growth (HCT-116 colon): 99%; growth (HCC-2998 colon): 102%; growth (KM12 colon): 106%

Q: What does the source list for `CN(C)CC(C(=O)Cc1ccccc1)c1ccccc1` (stereo unspecified)?
A: growth (NCI/ADR-RES ovarian): 76.5%; growth (T-47D breast): -37.8% (active); growth (BT-549 breast): 76.3%; growth (MDA-MB-435 melanoma): 26.8%; growth (SW-620 colon): 20.6%; growth (MCF7 breast): 1.13% (active); growth (HCT-116 colon): 2.48% (active); growth (HCC-2998 colon): 116%; growth (KM12 colon): -1.54% (active)

Q: For `C/C(=C\c1ccn(-c2ccc(N)cc2C(F)(F)F)n1)[C@@H]1C[C@@H]2O[C@]2(C)CCC[C@H](C)[C@H](O)[C@@H](C)C(=O)C(C)(C)[C@@H](O)CC(=O)O1`, which growth (NCI/ADR-RES ovarian) is on record?
A: Its growth is 1.74% (active).

Q: And the growth (T-47D breast)?
A: Its growth is 39.1%.

Q: And the growth (BT-549 breast)?
A: The growth was 27%.

Q: What about the growth (MDA-MB-435 melanoma) of the same compound?
A: The growth was -61.7% (active).

Q: What about the growth (SW-620 colon) of the same compound?
A: The growth was 23.9%.

Q: What about the growth (MCF7 breast) of the same compound?
A: Its growth is 16.4%.

Q: And the growth (HCT-116 colon)?
A: The growth was 12.1%.

Q: And the growth (HCC-2998 colon)?
A: Its growth is 14.1%.

Q: And the growth (KM12 colon)?
A: The growth was 11.4%.

Q: How did the growth (NCI/ADR-RES ovarian) turn out when `COc1cc(/C=N/C2=C(C#N)C(c3ccco3)c3c(c4cc(C)ccc4oc3=O)O2)cc(OC)c1OC` (stereo unspecified) was run?
A: The growth was 96.3%.

Q: And the growth (T-47D breast)?
A: The growth was 88.2%.

Q: What about the growth (BT-549 breast) of the same compound?
A: Its growth is 91.1%.

Q: What about the growth (MDA-MB-435 melanoma) of the same compound?
A: The growth was 26.1%.

Q: What about the growth (SW-620 colon) of the same compound?
A: Its growth is 81.7%.

Q: And the growth (MCF7 breast)?
A: The growth was 70.1%.

Q: What about the growth (HCT-116 colon) of the same compound?
A: Its growth is 84.9%.

Q: And the growth (HCC-2998 colon)?
A: Its growth is 109%.

Q: What about the growth (KM12 colon) of the same compound?
A: The growth was 81.4%.

Q: What does the source list for `CC(=O)Nc1nc2c(s1)CC[C@@]1(C)C2=CC[C@H]2[C@@H]3CC[C@H](O)[C@@]3(C)CC[C@@H]21`?
A: growth (NCI/ADR-RES ovarian): 45.5%; growth (T-47D breast): 82%; growth (BT-549 breast): 42.6%; growth (MDA-MB-435 melanoma): 5.93% (active); growth (SW-620 colon): 44.8%; growth (MCF7 breast): 24.6%; growth (HCT-116 colon): 30.3%; growth (HCC-2998 colon): 96%; growth (KM12 colon): 49.4%

Q: Which growth (NCI/ADR-RES ovarian) does the source give for `ClCCN(CCCl)c1ccc(/C=N/Nc2ncnc3nc[nH]c23)cc1` here?
A: Its growth is 98.4%.

Q: What about the growth (T-47D breast) of the same compound?
A: Its growth is 59.8%.

Q: And the growth (BT-549 breast)?
A: The growth was 95%.

Q: What about the growth (MDA-MB-435 melanoma) of the same compound?
A: The growth was 79.9%.

Q: What about the growth (SW-620 colon) of the same compound?
A: Its growth is 77.6%.

Q: What about the growth (MCF7 breast) of the same compound?
A: The growth was 42.5%.

Q: What about the growth (HCT-116 colon) of the same compound?
A: Its growth is 78.4%.

Q: What about the growth (HCC-2998 colon) of the same compound?
A: The growth was 94.6%.

Q: And the growth (KM12 colon)?
A: Its growth is 96.6%.

Q: How did the growth (NCI/ADR-RES ovarian) turn out when `C=CC[n+]1ccc(-c2cc[n+](CC=C)cc2)cc1` was run?
A: The growth was 111%.

Q: What about the growth (T-47D breast) of the same compound?
A: Its growth is 82.1%.

Q: And the growth (BT-549 breast)?
A: The growth was 109%.

Q: What about the growth (MDA-MB-435 melanoma) of the same compound?
A: The growth was 104%.

Q: What about the growth (SW-620 colon) of the same compound?
A: Its growth is 114%.

Q: And the growth (MCF7 breast)?
A: The growth was 89.7%.

Q: What about the growth (HCT-116 colon) of the same compound?
A: Its growth is 98.5%.

Q: And the growth (HCC-2998 colon)?
A: Its growth is 95.4%.

Q: And the growth (KM12 colon)?
A: Its growth is 65.3%.

Q: Which results are given for `Clc1cccc(NCOOC2(OOCNc3cccc(Cl)c3)CCCCCC2)c1`?
A: growth (NCI/ADR-RES ovarian): 61.8%; growth (T-47D breast): 89%; growth (BT-549 breast): 101%; growth (MDA-MB-435 melanoma): 105%; growth (SW-620 colon): 107%; growth (MCF7 breast): 87.2%; growth (HCT-116 colon): 90.6%; growth (HCC-2998 colon): 107%; growth (KM12 colon): 87.9%

Q: Which growth (NCI/ADR-RES ovarian) does the source give for `O=C(Nc1ccncc1F)c1cn(CC2CC2)c2ccccc12` here?
A: The growth was 101%.

Q: And the growth (T-47D breast)?
A: Its growth is 92.3%.

Q: And the growth (BT-549 breast)?
A: The growth was 94.4%.

Q: What about the growth (MDA-MB-435 melanoma) of the same compound?
A: Its growth is 106%.

Q: What about the growth (SW-620 colon) of the same compound?
A: Its growth is 105%.

Q: What about the growth (MCF7 breast) of the same compound?
A: The growth was 94.9%.

Q: What about the growth (HCT-116 colon) of the same compound?
A: The growth was 99.5%.

Q: And the growth (HCC-2998 colon)?
A: The growth was 106%.

Q: And the growth (KM12 colon)?
A: Its growth is 104%.

Q: For `CN[C@]1(c2ccccc2Cl)CCCC[C@H]1NCCCN1CCN(C)CC1`, which growth (NCI/ADR-RES ovarian) is on record?
A: The growth was 101%.

Q: What about the growth (T-47D breast) of the same compound?
A: Its growth is 103%.

Q: And the growth (BT-549 breast)?
A: The growth was 102%.

Q: And the growth (MDA-MB-435 melanoma)?
A: Its growth is 103%.

Q: And the growth (SW-620 colon)?
A: The growth was 99.4%.

Q: What about the growth (MCF7 breast) of the same compound?
A: Its growth is 102%.

Q: And the growth (HCT-116 colon)?
A: Its growth is 97.8%.

Q: And the growth (HCC-2998 colon)?
A: The growth was 99.5%.

Q: What about the growth (KM12 colon) of the same compound?
A: Its growth is 101%.

Q: `COc1cc2c(cc1OCCCCn1c(-c3cccs3)nc3ccccc31)N=C[C@@H]1CCCN1C2=O` was tested. Which growth (NCI/ADR-RES ovarian) did it give?
A: The growth was 36.5%.

Q: What about the growth (T-47D breast) of the same compound?
A: Its growth is 5.95% (active).

Q: And the growth (BT-549 breast)?
A: The growth was -55.6% (active).

Q: What about the growth (MDA-MB-435 melanoma) of the same compound?
A: Its growth is -78.8% (active).

Q: And the growth (SW-620 colon)?
A: Its growth is 2.49% (active).

Q: And the growth (MCF7 breast)?
A: Its growth is -15.2% (active).

Q: What about the growth (HCT-116 colon) of the same compound?
A: Its growth is 8.65% (active).

Q: What about the growth (HCC-2998 colon) of the same compound?
A: The growth was 0.698% (active).

Q: What about the growth (KM12 colon) of the same compound?
A: Its growth is 0.0109% (active).

Q: Which results are given for `O=C1C=C(N2C3C4CCC(C4)C32)C(=O)C=C1c1ccccc1` (stereo unspecified)?
A: growth (NCI/ADR-RES ovarian): 99.4%; growth (T-47D breast): 6.64% (active); growth (BT-549 breast): 93.2%; growth (MDA-MB-435 melanoma): 99.7%; growth (SW-620 colon): 82.6%; growth (MCF7 breast): 62.4%; growth (HCT-116 colon): 85%; growth (HCC-2998 colon): 115%; growth (KM12 colon): 102%

Q: What does the source list for `COC(=O)[C@H](Cc1c[nH]c2ccccc12)NC(=O)[C@@H](OC)[C@@H]1Cc2cc3cc(OC4CC(OC5CC(O)C(O)C(C)O5)C(O)C(C)O4)c(C)c(O)c3c(O)c2C(=O)[C@H]1OC1CC(OC2CC(OC3CC(C)(O)C(O)C(C)O3)C(O)C(C)O2)C(O)C(C)O1` (stereo partly specified)?
A: growth (NCI/ADR-RES ovarian): 76.7%; growth (T-47D breast): 8.07% (active); growth (BT-549 breast): -53.4% (active); growth (MDA-MB-435 melanoma): -71.9% (active); growth (SW-620 colon): 6.98% (active); growth (MCF7 breast): 5.98% (active); growth (HCT-116 colon): 3.71% (active); growth (HCC-2998 colon): -46.8% (active); growth (KM12 colon): 0.363% (active)

Q: `O=[N+]([O-])CC(c1ccccc1Cl)c1c(-c2ccccc2)[nH]c2ccccc12` (stereo unspecified) was tested. Which growth (NCI/ADR-RES ovarian) did it give?
A: The growth was 25.5%.

Q: What about the growth (T-47D breast) of the same compound?
A: The growth was 22.1%.

Q: And the growth (BT-549 breast)?
A: The growth was 37.3%.

Q: And the growth (MDA-MB-435 melanoma)?
A: The growth was -9.48% (active).

Q: And the growth (SW-620 colon)?
A: Its growth is 25.2%.

Q: And the growth (MCF7 breast)?
A: Its growth is 21.8%.

Q: What about the growth (HCT-116 colon) of the same compound?
A: Its growth is 20.3%.

Q: What about the growth (HCC-2998 colon) of the same compound?
A: Its growth is 71.3%.

Q: And the growth (KM12 colon)?
A: Its growth is 26.8%.
